# Compound activity as filed in PubChem BioAssay.
# An excerpt weighted towards active compounds, which were near 3.5% of everything screened.
# mHTT-CaM PPI inh: mHTT-calmodulin interaction abrogation; inhibition, % at 15 µM; P42858; AlphaScreen His-mHTT/GST-CaM binding, luminescence; AID 1671202; 3.6% of 190,000 active;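 also: 0% = both proteins with DMSO and 100% = one protein alone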
# Pf apPOL inh: Pf-apPOL DNA polymerase inhibition. 0.25% of 210,000 active. Recombinant Pf-apPOL, molecular beacon fluorescence, 1.5 h. inhibition, % at 10 µM. AID 1794808
# The depositor's hits bear a star; i = inactive; / = not tested or not shown. Rule as the data show it: active = inhibition above about 50%; inactive = the rest.
SMILES,mHTT-CaM PPI inh,Pf apPOL inh
O=c1sc2c(n1-c1ccccc1)SCC1COc3ccccc3C21 (stereo not drawn),66.0*,-13.6
Cc1ccc(Cl)cc1N1CCN(C(=O)C2CCN(c3ccncc3)CC2)CC1,100.2*,1.8
CCCCn1c(=N)n(CC(O)c2ccc(Cl)cc2)c2ccccc21 (stereo not drawn),-12.6,0.5
O=C(Cc1ccc(Cl)cc1)Nc1nnc(C2CC(=O)N(c3ccc(F)cc3)C2)o1 (stereo not drawn),71.2*,-4.0
CCc1ccc(N2CC(C(=O)Nc3ccc(N(C)C)cc3)CC2=O)cc1 (stereo not drawn),-6.8,-2.2
Cc1ccc(C(=O)Nc2nnc3ccccn23)s1,91.3*,-10.0
CN1CCN(Cc2ccc(-c3cccc([N+](=O)[O-])c3)o2)CC1,3.7,-21.7
COc1ccccc1NC1=CC(=NS(=O)(=O)c2ccccc2)c2ccccc2C1=O,94.0*,3.2
CCOc1ccc(C(=O)N2CCc3c(c(C(=O)NCc4ccccc4)nn3C)C2)cc1,-16.8,-11.3
O=C1C=CC(=NOC(=O)c2ccccc2Br)C=C1,89.0*,9.9
COc1ccc2c(c1)OCC/C2=N\OC(=O)c1ccccc1-c1ccccc1,i,-12.0
O=C1CSC(c2ccc(F)cc2)N1Cc1ccccc1 (stereo not drawn),-5.0,-0.1
N=c1c(C(N)=O)cc2c(=O)n3ccccc3nc2n1C1CCCC1,-3.0,-1.6
CCCCCCCCCCCCCCCCCC(=O)NCC1CCCO1 (stereo not drawn),-2.3,/
O=C(NC(Nc1ccccc1Cl)C(Cl)(Cl)Cl)c1cc([N+](=O)[O-])cc([N+](=O)[O-])c1 (stereo not drawn),61.0*,-5.0
COc1ccc(C(=O)N2CCc3c(c(C(=O)NCc4ccccc4)nn3C)C2)c(OC)c1,51.4*,-9.9
O=C(c1cccc2c1CCN2C(=O)c1ccc(F)cc1)N1CCOCC1,-3.9,-3.7
CC1CCN(CN2C(=O)C(=Nc3ccc(F)cc3)c3ccccc32)CC1,2.0,-4.4
COc1cc(/C=c2\sc3nc4ccccc4n3c2=O)cc([N+](=O)[O-])c1O,57.0*,1.2
COc1cccc2sc(Nc3nnc(-c4cccs4)o3)nc12,75.6*,-264.9
O=C(O)c1ccc(N2N=C(C(F)(F)F)/C(=C/c3ccc(-c4ccccc4[N+](=O)[O-])o3)C2=O)cc1,50.0*,1.5
CC(=O)C1=C(C)NC(SCC(=O)c2ccc(Cl)cc2Cl)=C(C#N)C1c1cccs1 (stereo not drawn),-17.7,-2.4
Cc1cc(C)cc(NC(=O)CSc2cn(CCNC(=O)c3ccc(F)cc3)c3ccccc23)c1,78.0*,4.5
CCc1[nH]nc2c1C(c1ccccc1F)C(C#N)=C(N)O2 (stereo not drawn),-3.0,-1.8
Cc1ccccc1N=C1Nc2ccc(Cl)cc2N[C@]12C[C@H]1CCCC(=O)N3CC[C@@H](C2)[C@@H]13,24.9,2.7
SMILES,mHTT-CaM PPI inh,Pf apPOL inh
CCN(CC)C(=O)COc1ccc(-c2nnc(NCc3ccccc3)c3ccccc23)cc1,99.0*,-76.9
Fc1ccc(Cn2cnc3ccccc32)cc1,1.2,1.2
Cc1cc2[nH]c(C(=O)Nc3cccc(F)c3C)c(CN3CCOCC3)c2s1,12.1,10.7
Cc1ccc(CN2CCN(C(=O)C3CCc4nc(N5CCOCC5)ncc4C3)CC2)cc1C (stereo not drawn),4.7,-0.5
COc1ccc(Nc2ncc3c(n2)CCN(Cc2ccc4c(c2)OCCO4)C3)cc1,60.5*,-6.4
COCCN=C1Nc2ccccc2NC12CCCN(C(=O)Cc1cccc(C)c1)C2 (stereo not drawn),52.0*,-4.2
O=C1C(=Cc2cccs2)Oc2c1ccc1c2CN(CC2CCCO2)CO1 (stereo not drawn),-3.7,-9.4
COCCNC(=O)C1(C)CCC(=O)N1CCc1c[nH]c2ccccc12 (stereo not drawn),2.1,-0.9
Cc1ccc(CNC(=O)C2CCCN(c3nnc4ccccn34)C2)o1 (stereo not drawn),5.2,-5.3
COc1ccc(C2CCCN2C(=O)NCC(C)C)cc1 (stereo not drawn),-4.5,-2.7
CC(C)CNC(=O)CN(c1cc(C(F)(F)F)ccc1Cl)S(C)(=O)=O,-5.0,-5.4
Cc1ccc(C)c(Cn2nnc(C(=O)O)c2-c2ccccn2)c1,9.1,3.4
Cc1c(C)n(CC(O)CNc2ccc(Cl)cc2)c2ccccc12 (stereo not drawn),100.0*,2.2
